In PubChem BioAssay (EPA / NIEHS):
Calls of active or inactive are those of the source. Rule for the calls: active = hit-call score of the fitted dose curve at least 0.9, where 1 is the maximum; inactive = score below 0.9.

Each molecule was assayed on Plasminogen activator inhibitor-1 (PAI1), SERPINE1 (gene 5054) (assay: BSK_KF3CT_PAI1: BioMAP Diversity Plus: KF3CT Assay for Plasminogen activator inhibitor-1 (PAI1) Biomarker Activity (AID 2284252)). Details: primary human keratinocytes with fibroblasts.
Description: BSK_KF3CT is a cell-based, multiplexed-readout assay that uses keratinocytes and foreskin fibroblasts, a human skin primary cell co-culture, with measurements taken at 24 hours after chemical dosing in a 96-well plate.BSK_KF3CT_PAI1 is an assay component measured in the BSK_KF3CT assay. It measures PAI-1 antibody related to regulation of gene expression using ELISA technology.Data from the assay component BSK_KF3CT_PAI1 was analyzed at the endpoint, BSK_KF3CT_PAI1, in the positive analysis fitting direction relative to DMSO as the negative control and baseline of activity. Using a type of binding reporter, gain or loss-of-signal activity can be used to understand protein changes. To generalize the intended target to other relatable targets, this assay endpoint is annotated to the 'cytokine' intended target family, where the subfamily is 'plasmogen activator inhibitor'.
The levels of cell surface (or secreted, indicated by the prefix "s") biomarker endpoints were measured by ELISA. Overt cytotoxicity to cells in confluent adherent cultures (all systems other than the BT system) was assessed by measuring total protein levels using sulforhodamine B (SRB) staining in parallel cultures at the time of biomarker measurements, indicated as SRB endpoints. For proliferation assays for adherent cell types, individual cell types are cultured at sub-confluence and relative cell numbers quantified by SRB staining at time points optimized for each system (48 h: 3C and CASM3C systems; 72 h: BT and HDF3CGF systems; 96 h: SAg system). SRB was performed by staining cells with 0.1% SRB after fixation with 10% TCA and reading wells at 560 nm.Viability and proliferation of PBMC (T cells) was quantified by Alamar Blue reduction for the SAg and BT systems. For PBMC viability (referred to as PBMC Cytotoxicity within the assay endpoint names), cells were plated (75,000/well in a 96-well plate) and then chemical samples added for 1 h before addition of activators, SEB and TSST-1 (20 ng/mL final concentration each). Cells were incubated for 90 h. Then, Alamar Blue (20 uL/well) (Invitrogen, Cat DAL1100) was added for 6 h, and the plates were read with a fluorescence microplate reader at 546/580 nm (excitation/emission). For PBMC proliferation, cells were plated and activated as above but incubated for only 16 h prior to addition of Alamar Blue. Plates were read after 6 h.

SMILES	outcome
O=S(=O)(O)CCC(F)(F)C(F)(F)C(F)(F)C(F)(F)C(F)(F)C(F)(F)F	inactive
FC(F)(F)COC(OCC(F)(F)F)OCC(F)(F)F	inactive
OC(O)(C(F)C(O)(O)C(F)(F)F)C(F)(F)F	inactive
NCC(F)(F)C(F)(F)C(F)(F)C(F)(F)F	inactive
OCCC(F)(F)C(F)(F)C(F)(F)C(F)(F)F	inactive
C[Si](C)(C)C(F)(F)C(F)(F)C(F)(F)F	inactive
FC(F)C(F)(F)COCC1CO1 (stereo not given)	inactive
O=C(Cl)C(F)(F)C(F)(F)C(F)(F)C(=O)Cl	inactive
FC(F)(F)C(F)(F)C(F)(F)C(F)(F)C(F)(F)C(F)(F)I	inactive
FC(F)=C(F)C(F)(F)C(F)(F)C(F)(F)C(F)(F)C(F)(F)C(F)(F)F	inactive
